Source: PubChem BioAssay
A number with no mark means an inactive call. The rule behind the calls is not given here.

The compounds below were run on Aerobactin synthetase IucA (Klebsiella pneumoniae hvKP1) (assay: IucA enzyme inhibition, primary screen, biochemical, Spectrum library (AID 1346200;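 note: 100% = wells without compound and 0% = wells lacking enzyme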)). Settings: malachite green pyrophosphate, A620, at 8 µM, active compounds read low.

Structure (SMILES) | activity remaining [%]
O=c1c(-c2ccccc2)coc2cc(O)cc(O)c12 | 109
c1ccc2c(c1)CN1CCCC1=N2 | 99.8
CCn1cc(C(=O)O)c(=O)c2cnc(N3CCCC3)nc21 | 105
CC[C@]1(O)CC2CN(CCc3c([nH]c4ccccc34)[C@@](C(=O)OC)(c3cc4c(cc3OC)N(C)[C@H]3[C@@](O)(C(=O)OC)[C@H](OC(C)=O)[C@]5(CC)C=CCN6CC[C@]43[C@@H]65)C2)C1 (stereo not given in full) | 126
CNCC[C@@H](Oc1ccccc1)c1ccccc1 | 111
O=c1c2ccccc2oc2ccccc12 | 117
O=C1C=CC2=C3c4cc(O)c(O)cc4C[C@@]3(O)COC2=C1 | 120
CC1(C)C=Cc2cc3ccc(=O)oc3cc2O1 | 119
COc1cc2c(cc1OC)-c1c(oc3cc(O)cc(O)c3c1=O)CO2 | 90.7
COc1ccc(/C=C/C(=O)c2cc(O)ccc2O)cc1 | 87.4
C[C@H](CCC(=O)O)[C@H]1CCC2C3C(=O)CC4CC(=O)CC[C@]4(C)C3CC(=O)[C@@]21C (stereo not given in full) | 122
CN(C)CCOC(c1ccc(Cl)cc1)c1ccccn1 (stereo not given) | 115
CC1(C)CC23C(=O)CCC(O)C2(C)CCC13 (stereo not given) | 113
O=C1C=CC(=O)c2c(O)c(Cl)c(Cl)c(O)c21 | 109
CC1OC(O[C@H]2/C=C/C=C/C=C/C=C/C=C/C=C/C=C/[C@H](C)[C@@H](O)[C@@H](C)[C@H](C)OC(=O)CC(O)CC(O)CCC(O)C(O)CC(O)CC3(O)C[C@H](O)C(C(=O)O)C(C2)O3)C(O)[C@H](N)C1O (stereo not given in full) | 89.3
CC1CCC2(OC1)OC1CC3C4CCC5C[C@@H](O)CCC5(C)C4=CCC3(C)C1[C@@H]2C (stereo not given in full) | 95.7
C=C1c2cccc(O)c2C(O)=C2C(=O)[C@]3(O)C(O)=C(C(N)=O)C(=O)[C@@H](N(C)C)[C@@H]3[C@@H](O)[C@H]12 | 111
CCOC(=O)OC(C)OC(=O)C1N2C(=O)C(NC(=O)[C@H](N)c3ccccc3)C2SC1(C)C (stereo not given in full) | 104
Cc1c(Cl)cccc1Nc1ccccc1C(=O)O | 82.9
CC1=NN(c2ccccc2)C(=O)C1 | 120

Structure (SMILES) | activity remaining [%]
CN(C(=O)CN(CCO)CC(=O)N(C)C(C)(C)Cc1ccccc1)C(C)(C)Cc1ccccc1 | 101
C#C[C@]1(O)CCC2C3CCC4=CC(=O)CC[C@@H]4C3CC[C@@]21C (stereo not given in full) | 108
C[C@]12CCC(=O)C=C1CCC1C2C(=O)C[C@@]2(C)C1CC[C@]2(O)C(=O)CO (stereo not given in full) | 111
C=CC(C1=CC(=O)C(OC)=CC1=O)c1ccccc1 (stereo not given) | 113
CN(C/C=C/C#CC(C)(C)C)Cc1cccc2ccccc12 | 114
COc1ccc(-c2cc(=O)c3ccccc3o2)cc1 | 114
COC(=O)[C@@H]1OC(=O)C2OC23[C@@]1(C)CCC1[C@]2(C)C(C[C@@H](O)[C@]13C)C(C)(C)[C@H](OC(C)=O)C[C@@H]2OC(C)=O (stereo not given in full) | 96.4
O=C(OCC(O)CO)c1ccccc1Nc1ccnc2cc(Cl)ccc12 (stereo not given) | 119
O=C1O[C@H](C(O)CO)C(O)=C1O (stereo not given in full) | 92.2
CCCCCCNC(=O)n1cc(F)c(=O)[nH]c1=O | 112
CC(C)=CC1C(C(=O)O)C1(C)C (stereo not given) | 121
OCCOCCN1CCN(C2=Nc3ccccc3Sc3ccccc32)CC1 | 105
COc1ccccc1OCC(O)COC(N)=O (stereo not given) | 108
c1ccc(CC2=NCCN2)cc1 | 118
CCOC(=O)n1ccn(C)c1=S | 127
CC(NCCC(c1ccccc1)c1ccccc1)c1ccccc1 (stereo not given) | 104
Cc1ccc(C(C)C)cc2c(C)ccc1-2 | 121
O=C1[C@H](CCC(O)c2ccc(F)cc2)[C@@H](c2ccc(O)cc2)N1c1ccc(F)cc1 (stereo not given in full) | 122
Cc1onc(-c2ccccc2Cl)c1C(=O)N[C@@H]1C(=O)N2[C@@H]1SC(C)(C)[C@@H]2C(=O)O | 96.2
CC1(C)CC[C@]2(C(=O)O)CC[C@]3(C)C(=CCC4[C@@]5(C)CC[C@H](O)C(C)(C)C5[C@H](O)C[C@]43C)C2C1 (stereo not given in full) | 76.1
